Laboratory results: PubChem BioAssay AID1159580 (chemical genetic matrix, 2015)
Several values for one entry are separate records, joined by “and”; a condition that tells them apart may be missing. Equal values may be shown once. Hit rate of the full screen: of about 5,500 compounds, about 2,000 (36%) were called active. Roughly 18% stayed inconclusive and do not appear here. Cut-off read from the data, not from the text of the source: active = normalized growth mostly below about 0.91 (no sharp cut-off); inconclusive = no clear call, values can overlap the other calls; inactive = mostly above about 0.92. The list shows a part of the results.

Assay: chemical genetic growth profiling, strain panel (AID 1159580);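 note: tested at 20 µM; growth read once vehicle control cultures reached saturation at 30 °C; 1 = growth at the plate median or of vehicle wells; lower values mean less growth of the strain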
Details: S. cerevisiae deletion strains, growth OD

Measured: normalized growth

CNC(=O)O/N=C(\C)SC
inactive: locus YAL013W, strain DEP1, stronger effect = lower value 1 | locus YAL021C, strain ccr4, stronger effect = lower value 0.987 | locus YAL026C, strain drs2, stronger effect = lower value 1 | locus YAL030W, strain snc1, stronger effect = lower value 1.01 | locus YBL061C, strain skt5, stronger effect = lower value 1 | locus YBR009C, strain hhf1, stronger effect = lower value 1.01 | locus YBR021W, strain FUR4, stronger effect = lower value 1.03 | locus YBR023C, strain chs3, stronger effect = lower value 1 | locus YBR171W, strain sec66, stronger effect = lower value 1 | locus YBR229C, strain ROT2, stronger effect = lower value 1.01 | locus YBR231C, strain swc5, stronger effect = lower value 1 | locus YBR279W, strain paf1, stronger effect = lower value 0.999 | locus YCL011C, strain gbp2, stronger effect = lower value 1.01 | locus YCL016C, strain dcc1, stronger effect = lower value 0.998 | locus YCL029C, strain bik1, stronger effect = lower value 0.983 | locus YCL061C, strain MRC1, stronger effect = lower value 1 | locus YCL069W, strain vba3, stronger effect = lower value 1 | locus YCR088W, strain abp1, stronger effect = lower value 1 | locus YDL005C, strain med2, stronger effect = lower value 1 | locus YDL035C, strain GPR1, stronger effect = lower value 1.02 | locus YDL040C, strain nat1, stronger effect = lower value 0.999 | locus YDL074C, strain BRE1, stronger effect = lower value 1.07 | locus YDL101C, strain DUN1, stronger effect = lower value 1.02 | locus YDL134C, strain PPH21, stronger effect = lower value 1.01 | locus YDL185W, strain tfp1, stronger effect = lower value 0.988 | locus YDL192W, strain arf1, stronger effect = lower value 0.981 | locus YDR001C, strain nth1, stronger effect = lower value 1 | locus YDR069C, strain doa4, stronger effect = lower value 1 | locus YDR101C, strain arx1, stronger effect = lower value 0.983 | locus YDR137W, strain rgp1, stronger effect = lower value 1.01 | locus YDR150W, strain NUM1, stronger effect = lower value 1.01 | locus YDR159W, strain sac3, stronger effect = lower value 1 | locus YDR162C, strain NBP2, stronger effect = lower value 0.987 | locus YDR195W, strain ref2 0.971 | locus YDR297W, strain sur2, stronger effect = lower value 1.02 | locus YDR318W, strain mcm21, stronger effect = lower value 0.994 | locus YDR334W, strain swr1, stronger effect = lower value 0.999 | locus YDR335W, strain msn5, stronger effect = lower value 0.997 | locus YDR388W, stronger effect = lower value 0.984 | locus YDR392W, strain spt3, stronger effect = lower value 1 | locus YDR502C, strain sam2, stronger effect = lower value 0.993 | locus YEL003W, strain gim4, stronger effect = lower value 1 | locus YEL037C, strain rad23, stronger effect = lower value 1 | locus YEL061C, strain CIN8 (second series), stronger effect = lower value 1 | locus YEL061C, strain CIN8, stronger effect = lower value 1.01 | locus YER015W, strain faa2, stronger effect = lower value 0.982 | locus YER016W, strain bim1, stronger effect = lower value 1 | locus YER110C, stronger effect = lower value 0.977 | locus YER111C, strain swi4, stronger effect = lower value 0.996 | locus YER155C, strain BEM2 (second series), stronger effect = lower value 1.01 | locus YER155C, strain BEM2, stronger effect = lower value 1.01 | locus YER167W, strain BCK2, stronger effect = lower value 0.993 | locus YFR010W, strain ubp6, stronger effect = lower value 0.997 | locus YGL078C, strain dbp3, stronger effect = lower value 0.98 | locus YGL086W, strain mad1, stronger effect = lower value 0.984 | locus YGL167C, strain pmr1, stronger effect = lower value 0.996 | locus YGL173C, strain kem1, stronger effect = lower value 0.991 | locus YGL227W, strain vid30, stronger effect = lower value 1.01 | locus YGL240W, strain doc1, stronger effect = lower value 0.987 | locus YGL248W, strain PDE1, stronger effect = lower value 1.04 | locus YGL253W, strain hxk2, stronger effect = lower value 0.998 | locus YGR078C, strain PAC10, stronger effect = lower value 1 | locus YGR135W, strain pre9, stronger effect = lower value 0.998 | locus YGR229C, strain SMI1, stronger effect = lower value 1.03 | locus YGR252W, strain gcn5, stronger effect = lower value 0.986 | locus YHR013C, strain ard1, stronger effect = lower value 0.998 | locus YHR027C, strain rpn1, stronger effect = lower value 0.989 | locus YHR030C, strain SLT2, stronger effect = lower value 0.988 and 1.07 | locus YHR079C, strain IRE1 (second series), stronger effect = lower value 0.993 | locus YHR079C, strain IRE1, stronger effect = lower value 1.05 | locus YHR094C, strain hxt1, stronger effect = lower value 0.983 | locus YHR129C, strain ARP1, stronger effect = lower value 1.01 | locus YHR142W, strain chs7, stronger effect = lower value 1.01 | locus YHR200W, strain rpn10, stronger effect = lower value 0.99 | locus YIL066C, strain RNR3, stronger effect = lower value 1.03 | locus YIL073C, strain SPO22, stronger effect = lower value 0.995 | locus YIL125W, strain kgd1, stronger effect = lower value 0.986 | locus YIR030C, strain dcg1, stronger effect = lower value 0.98 | locus YJL092W, strain hpr5, stronger effect = lower value 0.996 | locus YJL095W, strain BCK1 (second series), stronger effect = lower value 0.996 | locus YJL095W, strain BCK1, stronger effect = lower value 1.01 and 1.04 | locus YJL115W, strain asf1, stronger effect = lower value 1 | locus YJL129C, strain trk1, stronger effect = lower value 1.01 | locus YJL134W, strain LCB3, stronger effect = lower value 1.02 | locus YJL154C, strain vps35, stronger effect = lower value 0.999 | locus YJL164C, strain tpk1, stronger effect = lower value 1 | locus YJL166W, strain qcr8, stronger effect = lower value 1 | locus YJL168C, strain set2, stronger effect = lower value 0.989 | locus YJL187C, strain SWE1 (second series), stronger effect = lower value 1.01 | locus YJL187C, strain SWE1, stronger effect = lower value 1.02 | locus YJR043C, strain POL32, stronger effect = lower value 1.01 | locus YJR066W, strain TOR1, stronger effect = lower value 0.988
